Reference: PubChem BioAssay (Tox21)
“And” between values parts separate entries of the source, which are not always exact repeats. Equal values may be shown once. Results filed as inconclusive are left out. Entries that show only a call come without a potency. More than one record can exist for a structure, and the calls need not agree. The source made the active and inactive calls. Unless noted, calls come from the whole dose curve; as a rule, active = well fitted curve in the direction sought with a large enough effect in the repeat runs; inconclusive = weak or mixed curves; inactive = no such curve, though single readings can be large; an effect the other way counts as inactive or inconclusive.

Key:
[1] = qHTS assay for small molecule agonists of the p53 signaling pathway (AID 651631; calls by dose curve; note: nearly all actives have a fitted effect of over 15% in size; note: potency is the fitted concentration of half-maximal effect)
How it was run: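 Fluorescence intensity from cleaved LiveBLAzer B/G substrate (2 h, room temperature) served as the signal. Beforehand, HCT-116 reporter cells bearing p53 response elements were treated 16 h at 37 °C with DMSO-dissolved compounds.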

[2] = qHTS assay for small molecules that induce genotoxicity in human embryonic kidney cells expressing luciferase-tagged ATAD5 (AID 651632); note: nearly all actives have a fitted effect of over 15% in size; note: potency is the fitted concentration of half-maximal effect
How it was run: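 Reporter cells (HEK293T) express luciferase-tagged ATAD5, a protein that accumulates after DNA damage. Treat 16 hr at 37C/5% CO2, add Amplite, wait 30 min at RT, and read luminescence.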

[3] = qHTS assay for small molecule agonists of the p53 signaling pathway - cell viability (AID 651633; calls by dose curve;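 note: p53RE-bla HCT reporter cells with a stable beta-lactamase p53 reporter; series mostly up to about 83 µM; nearly all actives have a fitted effect of over 30% in size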)
How it was run: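 p53RE-bla cells were treated with compound for 16 hours at 37 C. Cytotoxicity was then measured as CellTiter-Glo luminescence after 30 min at room temperature.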

[4] = qHTS assay for small molecules that induce genotoxicity in human embryonic kidney cells expressing luciferase-tagged ATAD5 - cell viability (AID 651634; calls by dose curve; note: nearly all actives have a fitted effect of over 25% in size; note: potency is the fitted concentration of half-maximal effect)
How it was run: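 Seeding of 2,000 HEK293T ATAD5-luciferase cells per well preceded pin-tool compound transfer. Plates sat 15.5 hr at 37C under 5% CO2, then fluorescence was read after 30 min with CellTiter-Fluor.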

[5] = qHTS assay for small molecule disruptors of the mitochondrial membrane potential (AID 720635); note: potency is the fitted concentration of half-maximal effect
How it was run: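 HepG2 cells exposed to compound 1 hr at 37C, then Mito-MPS dye 30 min. Ratio read of aggregate (540/590 nm) versus monomer (490/535 nm) fluorescence.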

[6] = qHTS assay to test for compound auto fluorescence at 590 nm (red) in HepG2 cells (AID 720674)
How it was run: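 HepG2 cells, 2,000 per well in MEM with 10% FBS, attached overnight at 37 C, then got 23 nL compound or DMSO. After 1 hr at 37 C, 5% CO2, red fluorescence was read at 540/590 nm against Rose Bengal sodium as reference.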

[7] = qHTS assay to test for compound auto fluorescence at 460 nm (blue) in HEK293 cells (AID 720678); note: potency is the fitted concentration of half-maximal effect
How it was run: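 After cell attachment (4-5 hr, 37C), compounds were pinned onto HEK293 monolayers in 10% dialyzed FBS medium. The blue channel (405/460 nm) was read following overnight culture. Equivalency was calculated against triamterene.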

[8] = qHTS assay for small molecule disruptors of the mitochondrial membrane potential - cell viability (AID 720634; calls by dose curve;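 note: human HepG2 liver cancer cells; series mostly up to about 83 µM; nearly all actives have a fitted effect of over 20% in size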)
How it was run: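 Measuring cytotoxicity alongside mitochondrial potential, the screen quantified ATP by luminescence in HepG2 cells after 1 hr compound incubation and a 30 min room-temperature CellTiter-Glo step.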

[9] = qHTS assay to test for compound auto fluorescence at 535 nm (green) in HepG2 cells (AID 720675)
[10] = qHTS assay to test for compound auto fluorescence at 590 nm (red) in HEK293 cells (AID 720679)
How it was run: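 Plates of HEK293 cells (10% dialyzed FBS) are treated with 23 nL compound or DMSO vehicle after a 4-5 hr attachment period, incubated overnight at 37C, and read for red fluorescence at 540/590nm.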
Tags give direction and shape of the fitted curve or compound fluorescence and quenching.

Structure (SMILES)	Potency [1]	Potency [2]	Potency [3]	Potency [4]	Potency [5]	outcome [6]	Potency [7]	Potency [8]	outcome [9]	outcome [10]	fluorescence, relative to Rose Bengal [6]	fluorescence, % of fluorescein control [9]	fluorescence, % of triamterene [7]	fluorescence, % of fluorescent control [10]
CCCCC/C(=C\c1ccccc1)CO	inactive	inactive	inactive	inactive	30.3 µM (active)	inactive	inactive							
CNC(=O)N(c1ccccc1)c1ccccc1	inactive	inactive	inactive	inactive		inactive	inactive	inactive	inactive					
CC1(C)O[C@@H]2C[C@H]3[C@@H]4CCC5=CC(=O)C=C[C@]5(C)[C@H]4[C@@H](O)C[C@]3(C)[C@]2(C(=O)CO)O1	inactive	11.9 nM (active)	inactive	inactive		inactive	inactive	inactive	inactive	inactive				
CC(C)OCC1CO1 (configuration not stated)	inactive	inactive	inactive	inactive		inactive	inactive	inactive		inactive				
CCOC(=N)CC(=O)OCC	inactive	inactive	inactive	inactive		inactive	inactive	inactive	inactive	inactive				
CCCCC(CC)COC(=O)COc1ccc(Cl)cc1C (configuration not stated)	inactive	inactive	inactive	inactive		inactive	inactive	inactive	inactive	inactive				
CCN(CC)CCNC(=O)c1ccc(NC(C)=O)cc1	inactive	inactive	inactive	inactive	inactive	inactive	inactive	inactive		inactive				
Cc1cc(OI)c(C(C)C)cc1-c1cc(C(C)C)c(OI)cc1C	inactive	inactive	inactive	inactive		inactive	inactive	inactive	inactive	inactive				
CNCCCC1c2ccccc2C=Cc2ccccc21	inactive	inactive	inactive	inactive				inactive			-0.202% [at 18.6 µM] (inactive)	-0.0324% [at 18.6 µM] (inactive)	0.0209% [at 18.6 µM] (inactive)	-0.279% [at 18.6 µM] (inactive)
CC(C)(C)C(=O)C(Oc1ccc(Cl)cc1)n1ccnc1 (configuration not stated)	inactive	inactive	inactive	inactive		inactive	inactive	inactive	inactive	inactive				
CCOC(=O)C(C)Oc1ccc(Oc2nc3ccc(Cl)cc3o2)cc1 (configuration not stated)	inactive	inactive	inactive	inactive	inactive	inactive	inactive	inactive		inactive				
CN1CCN(CCCN2c3ccccc3Sc3ccc(S(=O)(=O)N(C)C)cc32)CC1	inactive	inactive	inactive	inactive				inactive			-0.708% [at 18.6 µM] (inactive)	-0.102% [at 18.6 µM] (inactive)	0.42% [at 18.6 µM] (inactive)	
Cc1nc2ccccn2c(=O)c1CCN1CCC(C(=O)c2ccc(F)cc2)CC1	inactive	inactive	inactive	inactive		inactive	inactive	inactive	inactive	inactive				
CC(=N\O)/C(C)=N/O	inactive	inactive	inactive	inactive		inactive	inactive	inactive	inactive	inactive				
C[N+](C)(C)CCOC(N)=O	inactive	inactive	inactive	inactive	inactive	inactive	inactive	inactive		inactive				
CC(C)CCCC(=O)O	inactive	inactive	inactive	inactive	inactive	inactive	inactive	inactive		inactive				
O=S(=O)(c1ccccc1)c1ccc(Cl)cc1	inactive	inactive	inactive	inactive		inactive	inactive		inactive	inactive				
C=CC(C)=CCC=C(C)C	inactive	inactive	inactive	inactive		inactive	inactive	inactive	inactive	inactive				
O=C(CCCN1CCC(O)(c2ccc(Br)cc2)CC1)c1ccc(F)cc1	inactive	inactive	inactive	inactive				inactive			0.666% [at 18.6 µM] (inactive)	0.0047% [at 18.6 µM] (inactive)	-0.176% [at 18.6 µM] (inactive)	
OCCSc1ccccc1	inactive	inactive	inactive	inactive	inactive	inactive	inactive	inactive	inactive	inactive				
COC(=O)Nc1nc2ccc(C(=O)c3cccs3)cc2[nH]1	133 nM (active)	2370 nM (active)	inactive	0.133 µM (active)	2.37 µM (active)	inactive	inactive	inactive		inactive				
CC1(C)C(=O)N(Br)C(=O)N1Cl	inactive	inactive	inactive	inactive		inactive	inactive	inactive	inactive	inactive				
CCC(C)(C)C1CCC(O)CC1 (configuration not stated)	inactive	inactive	inactive	inactive		inactive	inactive		inactive	inactive				
O=C(O)c1snc(Cl)c1Cl	inactive	inactive	inactive	inactive		inactive	inactive	inactive	inactive	inactive				
CN(C(=O)C(Cl)Cl)c1ccc(OC(=O)c2ccco2)cc1	inactive	inactive	inactive	inactive		inactive	inactive	inactive		inactive				
Fc1c(F)c(F)c(Br)c(F)c1F	inactive	inactive	inactive	inactive	inactive	inactive	inactive	inactive		inactive				
Nc1ccc(S(=O)(=O)O)c(N)c1	inactive	inactive	inactive	inactive		inactive	inactive	inactive	inactive	inactive				

Structure (SMILES)	Potency [1]	Potency [2]	Potency [3]	Potency [4]	Potency [5]	outcome [6]	Potency [7]	Potency [8]	outcome [9]	outcome [10]	fluorescence, relative to Rose Bengal [6]	fluorescence, % of fluorescein control [9]	fluorescence, % of triamterene [7]	fluorescence, % of fluorescent control [10]
C/C=C/C=C/CCCCCCCO	inactive	inactive	inactive	inactive		inactive	inactive	inactive	inactive	inactive				
O=C(O)c1cccnc1C(=O)O	inactive	inactive	inactive	inactive		inactive	inactive	inactive	inactive	inactive				
CC(C)C(=O)O	inactive	inactive	inactive	inactive		inactive	inactive		inactive	inactive				
CCCCCCCC/C=C\CCCCCCCC(=O)OC	inactive	inactive		inactive	inactive	inactive	inactive	inactive	inactive	inactive				
CC(COc1ccc(C(C)(C)C)cc1)OS(=O)OCCCl (configuration not stated)	inactive	inactive		inactive	inactive	inactive	inactive	inactive	inactive	inactive				
c1ccc(COCc2ccccc2)cc1	inactive		inactive	inactive	inactive	inactive	inactive	inactive		inactive				
CC1=CC(=O)CC(C)(C)C1(O)/C=C/C(C)=C\C(=O)O (configuration not stated)	inactive	inactive		inactive	inactive	inactive	inactive	inactive		inactive				
CCCCN(CCCC)CCCOC(=O)c1ccc(N)cc1	inactive	inactive		inactive				inactive			-0.556% [at 18.6 µM] (inactive)	0.038% [at 18.6 µM] (inactive)	-0.0222% [at 18.6 µM] (inactive)	0.141% [at 18.6 µM] (inactive)
C[C@@H]1C[C@H]2[C@@H]3CCC4=CC(=O)C=C[C@]4(C)[C@@]3(F)[C@@H](O)C[C@]2(C)[C@H]1C(=O)CO	inactive	inactive	inactive		inactive	inactive	inactive	inactive	inactive	inactive				
c1cnc2c(n1)CCCC2	inactive	inactive	inactive			inactive	inactive	inactive	inactive					
CCOc1cc(N)c(Cl)cc1C(=O)NCC1CN(Cc2ccc(F)cc2)CCO1 (configuration not stated)	inactive	inactive		inactive		inactive	inactive	inactive	inactive	inactive				
CO[C@H]1C=CO[C@@]2(C)Oc3c(C)c(O)c4c(O)c(c5c(c4c3C2=O)=NC2(CCN(CC(C)C)CC2)N=5)NC(=O)/C(C)=C\C=C/[C@H](C)[C@H](O)[C@@H](C)[C@@H](O)[C@@H](C)[C@H](OC(C)=O)[C@@H]1C	inactive	inactive		53.3 µM (active)		inactive	inactive	inactive	inactive					
CCC(=O)OC/C=C/c1ccccc1	inactive		inactive	inactive	inactive	inactive	inactive	inactive	inactive	inactive				
C[C@]12CCC(=O)C=C1C=C[C@@H]1[C@@H]2CC[C@@]2(C)[C@H]1CC[C@@]21CCC(=O)O1	inactive	inactive		inactive	inactive	inactive	inactive	inactive	inactive	inactive				
CC(C)(C)C(=O)O	inactive	inactive	inactive	inactive		inactive	inactive			inactive				
CCn1cc(C(=O)O)c(=O)c2cc(F)c(N3CCNCC3)nc21	inactive	inactive		inactive				inactive			0.819% [at 18.6 µM] (inactive)		-0.37% [at 18.6 µM] (inactive)	-0.616% [at 18.6 µM] (inactive)
Cc1cc(O)c(C(C)C)cc1Cl	inactive	inactive		inactive	inactive and 4.33 µM (active)	inactive	inactive	inactive	inactive					
COc1ccc(CCC(=O)c2c(O)cc(O[C@@H]3O[C@H](CO)[C@@H](O)[C@H](O)[C@H]3O[C@@H]3O[C@@H](C)[C@H](O)[C@@H](O)[C@H]3O)cc2O)cc1O	inactive		inactive	inactive	inactive	inactive	inactive	inactive	inactive	inactive				
O=C(/C=C/c1ccccc1)OCCCc1ccccc1	inactive		inactive	inactive	inactive	inactive	inactive	inactive	inactive	inactive				
Cc1cnc(C)c(C)n1	inactive		inactive	inactive	inactive	inactive	inactive	inactive	inactive					
CCCCCCOC(=O)C(C)C	inactive		inactive	inactive	inactive	inactive	inactive	inactive	inactive	inactive				
O=C(CCCCCCCCC#CI)Oc1ccccc1	inactive	inactive		inactive		inactive	inactive	inactive	inactive	inactive				
CC1CC(=O)NN=C1c1ccc(NCC(C)(C)NCC(O)COc2cc(Cl)ccc2C#N)cc1 (configuration not stated)	inactive	inactive		inactive		inactive	inactive	inactive	inactive					
CC(C)CCCCCCOC(=O)CCCCC(=O)OCCCCCCC(C)C	inactive	inactive		inactive		inactive	inactive		inactive	inactive				
CC(=O)[C@H]1CC[C@H]2[C@@H]3C[C@H](C)C4=CC(=O)CC[C@]4(C)[C@H]3[C@@H](O)C[C@]12C	inactive	inactive		inactive				inactive			0.133% [at 18.6 µM] (inactive)	-0.105% [at 18.6 µM] (inactive)	-0.0231% [at 18.6 µM] (inactive)	-0.987% [at 18.6 µM] (inactive)
CCc1c2c(nc3ccc(OC(=O)N4CCC(N5CCCCC5)CC4)cc13)-c1cc3c(c(=O)n1C2)COC(=O)[C@]3(O)CC	2660 nM (active)	inactive		inactive	11.9 µM (active)	inactive	12.6 µM [fluorescent] (active)	inactive		inactive				
